# According to ChEMBL document CHEMBL1961873, “Compounds: GSK PKIS; Assays: Nanosyn kinase panel” (2012):
# Assays:
# [1] = biological target: Sphingosine kinase 1 (Homo sapiens) (UniProt Q9NYA1); details: at 1 µM;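 note: mean SPHK1 inhibition value reported from the GSK PKIS kinase panel screen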
# [2] = biological target: T1, Sphingosine kinase 2 (Homo sapiens) (UniProt Q9NRA0); details: at 0.1 µM
# T1 sequence (whole entry): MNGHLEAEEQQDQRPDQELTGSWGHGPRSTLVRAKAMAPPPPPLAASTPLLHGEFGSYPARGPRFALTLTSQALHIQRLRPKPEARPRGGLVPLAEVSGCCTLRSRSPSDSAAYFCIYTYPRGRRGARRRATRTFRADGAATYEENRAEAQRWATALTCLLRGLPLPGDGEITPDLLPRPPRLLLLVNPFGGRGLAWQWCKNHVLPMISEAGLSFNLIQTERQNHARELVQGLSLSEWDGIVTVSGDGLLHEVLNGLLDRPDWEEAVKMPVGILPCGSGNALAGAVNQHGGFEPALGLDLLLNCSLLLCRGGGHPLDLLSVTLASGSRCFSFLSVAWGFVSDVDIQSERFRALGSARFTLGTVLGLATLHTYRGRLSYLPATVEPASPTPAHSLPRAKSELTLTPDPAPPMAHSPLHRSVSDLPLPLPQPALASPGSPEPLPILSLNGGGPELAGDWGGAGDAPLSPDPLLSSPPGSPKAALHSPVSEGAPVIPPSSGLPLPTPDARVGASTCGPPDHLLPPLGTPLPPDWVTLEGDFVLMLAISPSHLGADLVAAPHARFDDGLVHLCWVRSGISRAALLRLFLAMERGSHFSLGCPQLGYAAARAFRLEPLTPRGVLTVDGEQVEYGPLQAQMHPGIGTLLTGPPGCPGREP
# [3] = biological target: T1, Sphingosine kinase 2 (Homo sapiens); details: at 1 µM
# [4] = biological target: Casein kinase II subunit alpha (Homo sapiens) (UniProt P68400); details: at 0.1 µM
# Chain of Casein kinase II subunit alpha (Homo sapiens) (P68400 whole entry, looked up): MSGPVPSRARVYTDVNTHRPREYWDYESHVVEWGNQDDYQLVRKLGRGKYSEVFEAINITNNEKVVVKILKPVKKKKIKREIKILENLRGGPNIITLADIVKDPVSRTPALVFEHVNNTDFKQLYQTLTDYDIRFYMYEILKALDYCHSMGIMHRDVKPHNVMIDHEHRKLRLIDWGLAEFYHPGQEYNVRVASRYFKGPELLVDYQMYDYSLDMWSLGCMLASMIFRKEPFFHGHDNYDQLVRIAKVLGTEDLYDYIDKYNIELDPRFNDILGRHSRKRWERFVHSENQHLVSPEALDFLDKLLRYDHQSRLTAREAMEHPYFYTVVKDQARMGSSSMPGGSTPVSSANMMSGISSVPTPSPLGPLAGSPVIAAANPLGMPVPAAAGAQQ
# [5] = biological target: Casein kinase II subunit alpha (Homo sapiens) (UniProt P68400); details: at 1 µM
# [6] = biological target: T2, Inhibitor of nuclear factor kappa-B kinase subunit alpha (Homo sapiens) (UniProt O15111); details: at 0.1 µM
# T2 sequence (whole entry): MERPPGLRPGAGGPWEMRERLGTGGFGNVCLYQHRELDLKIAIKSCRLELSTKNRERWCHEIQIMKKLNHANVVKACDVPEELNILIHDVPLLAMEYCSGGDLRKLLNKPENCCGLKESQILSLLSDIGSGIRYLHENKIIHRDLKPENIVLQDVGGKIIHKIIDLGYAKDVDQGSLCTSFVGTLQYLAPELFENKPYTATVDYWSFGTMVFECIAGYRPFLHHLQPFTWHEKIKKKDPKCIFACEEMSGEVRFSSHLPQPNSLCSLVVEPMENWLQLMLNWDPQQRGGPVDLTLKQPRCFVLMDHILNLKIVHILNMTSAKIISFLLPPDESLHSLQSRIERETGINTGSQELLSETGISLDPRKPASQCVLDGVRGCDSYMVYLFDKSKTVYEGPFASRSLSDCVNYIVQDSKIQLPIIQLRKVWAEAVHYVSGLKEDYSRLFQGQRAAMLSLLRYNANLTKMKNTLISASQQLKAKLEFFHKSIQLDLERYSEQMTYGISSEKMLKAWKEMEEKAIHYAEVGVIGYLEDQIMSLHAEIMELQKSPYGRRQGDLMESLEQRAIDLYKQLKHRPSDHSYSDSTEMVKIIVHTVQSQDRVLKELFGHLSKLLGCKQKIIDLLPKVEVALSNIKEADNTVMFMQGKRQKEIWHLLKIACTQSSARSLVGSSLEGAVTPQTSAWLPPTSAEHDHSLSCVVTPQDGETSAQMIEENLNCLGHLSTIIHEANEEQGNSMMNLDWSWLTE
# [7] = biological target: T2, Inhibitor of nuclear factor kappa-B kinase subunit alpha (Homo sapiens); details: at 1 µM
# [8] = biological target: T3, Inhibitor of nuclear factor kappa-B kinase subunit beta (Homo sapiens) (UniProt O14920); details: at 0.1 µM
# T3 sequence (whole entry): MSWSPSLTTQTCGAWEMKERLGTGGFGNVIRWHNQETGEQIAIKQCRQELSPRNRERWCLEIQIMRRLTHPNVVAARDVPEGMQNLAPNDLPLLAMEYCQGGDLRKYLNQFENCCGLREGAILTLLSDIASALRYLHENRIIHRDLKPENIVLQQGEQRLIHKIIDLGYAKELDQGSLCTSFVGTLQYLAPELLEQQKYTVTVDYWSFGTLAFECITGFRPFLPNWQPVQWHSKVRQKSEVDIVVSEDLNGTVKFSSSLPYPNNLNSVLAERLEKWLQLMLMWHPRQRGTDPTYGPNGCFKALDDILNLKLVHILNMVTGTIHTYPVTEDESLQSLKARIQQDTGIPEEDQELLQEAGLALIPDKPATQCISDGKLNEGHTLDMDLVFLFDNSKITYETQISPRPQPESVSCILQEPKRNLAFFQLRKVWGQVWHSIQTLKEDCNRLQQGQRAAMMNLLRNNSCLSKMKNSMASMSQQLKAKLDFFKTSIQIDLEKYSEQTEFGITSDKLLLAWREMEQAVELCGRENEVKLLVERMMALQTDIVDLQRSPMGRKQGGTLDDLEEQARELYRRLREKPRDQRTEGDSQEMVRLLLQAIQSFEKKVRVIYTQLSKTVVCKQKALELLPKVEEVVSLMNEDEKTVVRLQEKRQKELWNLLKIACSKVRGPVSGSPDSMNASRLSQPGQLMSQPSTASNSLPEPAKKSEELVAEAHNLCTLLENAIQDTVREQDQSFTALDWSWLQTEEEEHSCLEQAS
# [9] = biological target: T3, Inhibitor of nuclear factor kappa-B kinase subunit beta (Homo sapiens); details: at 1 µM
# [10] = biological target: T4, Inhibitor of nuclear factor kappa-B kinase subunit epsilon (Homo sapiens) (UniProt Q14164); details: at 0.1 µM
# T4 sequence (whole entry): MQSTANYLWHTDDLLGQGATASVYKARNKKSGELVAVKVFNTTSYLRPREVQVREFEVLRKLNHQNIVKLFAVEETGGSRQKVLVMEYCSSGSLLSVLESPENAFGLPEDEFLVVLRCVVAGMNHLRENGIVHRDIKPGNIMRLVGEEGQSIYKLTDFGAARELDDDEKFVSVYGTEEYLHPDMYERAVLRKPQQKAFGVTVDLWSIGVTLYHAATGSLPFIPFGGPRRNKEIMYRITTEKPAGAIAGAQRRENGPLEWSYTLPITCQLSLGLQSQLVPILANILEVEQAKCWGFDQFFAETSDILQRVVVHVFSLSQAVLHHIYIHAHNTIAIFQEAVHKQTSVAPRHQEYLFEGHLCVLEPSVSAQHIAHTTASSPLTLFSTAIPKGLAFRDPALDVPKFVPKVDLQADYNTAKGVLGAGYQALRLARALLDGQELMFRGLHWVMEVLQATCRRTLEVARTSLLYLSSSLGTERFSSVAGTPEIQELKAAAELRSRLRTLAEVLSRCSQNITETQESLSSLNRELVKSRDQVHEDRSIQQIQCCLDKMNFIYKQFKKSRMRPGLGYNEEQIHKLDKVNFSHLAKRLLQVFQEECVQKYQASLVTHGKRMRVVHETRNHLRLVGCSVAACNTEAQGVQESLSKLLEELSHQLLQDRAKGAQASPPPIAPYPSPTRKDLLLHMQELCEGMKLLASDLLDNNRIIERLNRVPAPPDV
# [11] = biological target: T4, Inhibitor of nuclear factor kappa-B kinase subunit epsilon (Homo sapiens); details: at 1 µM
# [12] = biological target: T5, Serine/threonine-protein kinase Nek1 (Homo sapiens) (UniProt Q96PY6); details: at 0.1 µM
# T5 sequence (whole entry): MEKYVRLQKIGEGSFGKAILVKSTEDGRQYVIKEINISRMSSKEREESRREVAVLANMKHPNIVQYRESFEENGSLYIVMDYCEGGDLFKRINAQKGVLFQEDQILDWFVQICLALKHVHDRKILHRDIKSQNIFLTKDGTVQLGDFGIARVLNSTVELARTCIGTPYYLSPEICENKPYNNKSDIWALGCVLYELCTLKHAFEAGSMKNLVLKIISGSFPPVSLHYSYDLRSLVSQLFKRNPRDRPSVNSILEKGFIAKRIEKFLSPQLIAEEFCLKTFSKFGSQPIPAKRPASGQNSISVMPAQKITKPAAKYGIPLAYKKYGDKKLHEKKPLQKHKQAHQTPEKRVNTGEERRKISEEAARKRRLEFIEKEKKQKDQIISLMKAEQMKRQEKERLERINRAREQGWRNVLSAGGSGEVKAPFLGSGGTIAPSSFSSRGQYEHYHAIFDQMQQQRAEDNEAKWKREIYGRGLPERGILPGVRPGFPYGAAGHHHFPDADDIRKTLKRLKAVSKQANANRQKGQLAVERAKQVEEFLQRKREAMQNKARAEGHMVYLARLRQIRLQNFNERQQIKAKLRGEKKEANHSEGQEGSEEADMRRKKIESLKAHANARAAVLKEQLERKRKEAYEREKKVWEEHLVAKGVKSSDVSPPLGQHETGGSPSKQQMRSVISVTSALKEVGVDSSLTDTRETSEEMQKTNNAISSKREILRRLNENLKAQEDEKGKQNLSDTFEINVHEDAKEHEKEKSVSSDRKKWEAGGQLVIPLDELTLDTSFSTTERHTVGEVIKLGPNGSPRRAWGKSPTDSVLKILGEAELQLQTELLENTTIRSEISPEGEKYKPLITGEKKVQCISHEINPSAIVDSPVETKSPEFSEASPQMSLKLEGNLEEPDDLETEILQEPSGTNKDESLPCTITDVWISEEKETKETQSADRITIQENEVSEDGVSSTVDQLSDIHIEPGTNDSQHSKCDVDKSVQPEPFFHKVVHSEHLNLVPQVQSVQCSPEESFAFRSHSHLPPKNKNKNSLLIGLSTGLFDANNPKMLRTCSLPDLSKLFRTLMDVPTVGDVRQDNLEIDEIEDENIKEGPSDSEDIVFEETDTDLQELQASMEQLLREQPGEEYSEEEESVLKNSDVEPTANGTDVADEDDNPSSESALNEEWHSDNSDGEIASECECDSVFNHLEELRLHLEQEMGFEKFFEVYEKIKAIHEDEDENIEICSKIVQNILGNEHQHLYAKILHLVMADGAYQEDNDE
# [13] = biological target: T5, Serine/threonine-protein kinase Nek1 (Homo sapiens); details: at 1 µM
# [14] = biological target: T6, Serine/threonine-protein kinase Nek2 (Homo sapiens) (UniProt P51955); details: at 0.1 µM
# T6 sequence (whole entry): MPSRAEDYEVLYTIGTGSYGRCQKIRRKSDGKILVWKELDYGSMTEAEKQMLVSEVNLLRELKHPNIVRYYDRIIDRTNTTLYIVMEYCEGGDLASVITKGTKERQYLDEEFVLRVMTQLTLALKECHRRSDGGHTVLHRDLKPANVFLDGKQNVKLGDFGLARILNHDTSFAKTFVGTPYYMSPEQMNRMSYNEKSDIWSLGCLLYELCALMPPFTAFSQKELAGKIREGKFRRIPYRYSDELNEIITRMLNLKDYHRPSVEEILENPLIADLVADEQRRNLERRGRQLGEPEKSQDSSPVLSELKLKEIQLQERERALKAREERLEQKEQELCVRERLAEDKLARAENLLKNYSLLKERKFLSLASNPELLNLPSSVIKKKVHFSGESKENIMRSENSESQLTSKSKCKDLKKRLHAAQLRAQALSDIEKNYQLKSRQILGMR
# [15] = biological target: T6, Serine/threonine-protein kinase Nek2 (Homo sapiens); details: at 1 µM
# [16] = biological target: Serine/threonine-protein kinase Nek6 (Homo sapiens) (UniProt Q9HC98); details: at 0.1 µM
# Chain of Serine/threonine-protein kinase Nek6 (Homo sapiens) (Q9HC98 whole entry): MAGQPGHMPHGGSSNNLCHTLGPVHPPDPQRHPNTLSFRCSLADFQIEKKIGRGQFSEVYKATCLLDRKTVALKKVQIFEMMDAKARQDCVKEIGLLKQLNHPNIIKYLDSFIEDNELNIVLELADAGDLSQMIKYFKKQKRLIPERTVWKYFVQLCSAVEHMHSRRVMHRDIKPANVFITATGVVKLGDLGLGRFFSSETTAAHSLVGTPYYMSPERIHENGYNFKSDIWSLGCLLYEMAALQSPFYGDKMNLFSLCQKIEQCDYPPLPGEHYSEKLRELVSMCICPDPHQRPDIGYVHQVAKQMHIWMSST
# [17] = biological target: Serine/threonine-protein kinase Nek6 (Homo sapiens) (UniProt Q9HC98); details: at 1 µM
# [18] = biological target: Serine/threonine-protein kinase Nek7 (Homo sapiens) (UniProt Q8TDX7); details: at 0.1 µM
# Chain of Serine/threonine-protein kinase Nek7 (Homo sapiens) (Q8TDX7 whole entry, looked up): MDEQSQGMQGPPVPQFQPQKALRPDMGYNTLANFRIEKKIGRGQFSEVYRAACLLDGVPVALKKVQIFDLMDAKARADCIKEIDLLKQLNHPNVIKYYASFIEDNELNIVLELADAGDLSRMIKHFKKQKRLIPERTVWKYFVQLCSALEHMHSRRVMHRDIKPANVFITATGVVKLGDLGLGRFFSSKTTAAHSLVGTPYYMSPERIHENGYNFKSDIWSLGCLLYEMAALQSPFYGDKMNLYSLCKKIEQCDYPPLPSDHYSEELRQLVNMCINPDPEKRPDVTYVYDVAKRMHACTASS
# [19] = biological target: Serine/threonine-protein kinase Nek7 (Homo sapiens) (UniProt Q8TDX7); details: at 1 µM
# [20] = biological target: T7, Serine/threonine-protein kinase Nek9 (Homo sapiens) (UniProt Q8TD19); details: at 0.1 µM;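 note: reported value is the mean percent inhibition of NEK9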
# T7 sequence (whole entry): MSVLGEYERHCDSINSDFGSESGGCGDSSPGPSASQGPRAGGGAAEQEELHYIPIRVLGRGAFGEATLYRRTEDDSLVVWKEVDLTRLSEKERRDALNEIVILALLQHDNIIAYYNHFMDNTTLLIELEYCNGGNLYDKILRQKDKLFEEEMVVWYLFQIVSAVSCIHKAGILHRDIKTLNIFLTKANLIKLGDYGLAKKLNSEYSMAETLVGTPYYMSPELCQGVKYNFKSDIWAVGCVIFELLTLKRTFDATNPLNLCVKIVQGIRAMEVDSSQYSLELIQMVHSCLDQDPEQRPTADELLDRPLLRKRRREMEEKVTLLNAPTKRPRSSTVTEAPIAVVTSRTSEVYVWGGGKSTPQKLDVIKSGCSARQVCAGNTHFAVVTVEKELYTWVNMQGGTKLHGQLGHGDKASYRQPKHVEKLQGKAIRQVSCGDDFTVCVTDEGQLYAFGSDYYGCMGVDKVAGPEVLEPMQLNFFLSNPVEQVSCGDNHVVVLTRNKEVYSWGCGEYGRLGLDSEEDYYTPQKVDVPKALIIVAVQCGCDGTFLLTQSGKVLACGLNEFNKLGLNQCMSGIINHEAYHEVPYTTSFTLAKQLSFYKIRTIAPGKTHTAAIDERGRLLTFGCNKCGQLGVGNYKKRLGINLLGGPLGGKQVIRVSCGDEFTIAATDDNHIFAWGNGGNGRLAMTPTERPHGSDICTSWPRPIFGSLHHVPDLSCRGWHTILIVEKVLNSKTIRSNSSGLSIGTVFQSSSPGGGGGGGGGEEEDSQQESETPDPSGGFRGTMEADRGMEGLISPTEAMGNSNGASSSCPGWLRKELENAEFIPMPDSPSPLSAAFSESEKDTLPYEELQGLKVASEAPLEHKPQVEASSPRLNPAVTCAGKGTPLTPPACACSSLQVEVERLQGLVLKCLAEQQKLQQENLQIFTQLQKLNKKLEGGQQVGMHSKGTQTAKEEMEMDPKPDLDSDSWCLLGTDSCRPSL
# Chain of Sphingosine kinase 1 (Homo sapiens) (Q9NYA1 whole entry): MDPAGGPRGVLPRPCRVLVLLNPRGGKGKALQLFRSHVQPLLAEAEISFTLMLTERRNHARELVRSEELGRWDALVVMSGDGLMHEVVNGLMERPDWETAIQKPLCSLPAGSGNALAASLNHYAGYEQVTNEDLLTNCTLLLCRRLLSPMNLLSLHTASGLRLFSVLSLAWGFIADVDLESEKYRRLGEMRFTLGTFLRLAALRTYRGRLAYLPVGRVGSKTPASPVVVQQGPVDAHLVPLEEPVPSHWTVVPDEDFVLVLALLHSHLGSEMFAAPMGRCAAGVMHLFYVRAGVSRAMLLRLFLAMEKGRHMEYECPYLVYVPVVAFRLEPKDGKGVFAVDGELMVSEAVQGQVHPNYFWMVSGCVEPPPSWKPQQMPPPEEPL
smiles,measurement,setting,value
CC(C)=Cc1cccc2c1/C(=N/Nc1ccc(S(N)(=O)=O)cc1)C(=O)N2,inhibition,[1],3.96%
same,inhibition,[2],0.66%
same,inhibition,[3],0.76%
same,inhibition,[4],1.84%
same,inhibition,[5],10.6%
same,inhibition,[6],3.49%
same,inhibition,[7],3%
same,inhibition,[8],1.01%
same,inhibition,[9],2.88%
same,inhibition,[10],5.72%
same,inhibition,[11],21.9%
same,inhibition,[12],0.48%
same,inhibition,[13],2.3%
same,inhibition,[14],-1.83%
same,inhibition,[15],-0.31%
same,inhibition,[16],1.86%
same,inhibition,[17],0.97%
same,inhibition,[18],-1.18%
same,inhibition,[19],-0.48%
same,inhibition,[20],4.67%
